UBC13 inh: blocks human UBC13 polyubiquitin chain formation; P61088; TR-FRET; inhibition, % at 20 µM; 330,000 tested, 0.47% active; in the data active = inhibition above about 45%, passing the limit was not always enough
Target sequence (P61088 whole entry, looked up): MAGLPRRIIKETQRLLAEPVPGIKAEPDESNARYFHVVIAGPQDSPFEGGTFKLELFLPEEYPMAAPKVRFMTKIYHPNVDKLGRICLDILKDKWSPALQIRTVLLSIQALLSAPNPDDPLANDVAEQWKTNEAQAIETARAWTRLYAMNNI
NALP1 inh: blocks the NALP1 inflammasome reconstituted in yeast; S. cerevisiae NALP1/ASC/caspase-1 growth, X-gal OD620, 72 h; inhibition, % at 10 µM; 280,000 tested, 0.61% active; in the data active = inhibition mostly above about 24%, no sharp cut-off; inactive = mostly below about 32%
dFosB activator: mouse delta FosB homodimer activation | 340,000 tested, 0.99% active | P13346 | purified delta FosB, TAMRA-CDK5 oligo fluorescence polarization; percent of positive-control signal above neutral wells | activation, % at 25 µM;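 active = mean activation above about 17%, with every replicate also reaching it, limit read from the data, passing the limit was not always enough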
NR3A LBD binder: NR3A (human) ligand-binding domain modulation; NR3A LBD differential scanning fluorimetry, Tm shift; 0% = protein alone, 100% = glycine-bound protein; Tm shift relative to glycine control, % at 25 µM; 340,000 tested, 2.5% active;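 active = melting temperature shift of at least 10% of the positive control shift, at one fixed dose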
CR mimetic SO: lowers age-related superoxide in aged yeast cells. S. cerevisiae aged cells, superoxide DHE fluorescence; hits give low values. superoxide response (% of plate mean), % at 10 µM. 330,000 tested, 0.18% active;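 active = superoxide response under a set limit, about three screen SD below normal, cut at about 65% in these data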;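 note: yeast aged for seven days with compound at 30 °C before DHE staining; 100% = average MFI of all compound-treated wells on the plate with controls excluded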
* hit, by the source's call. In the library only some 4.3% were active in any assay of this set; here they are far more common.

How did CCc1ccc(NC(=O)c2ccc(NC3=NC4CS(=O)(=O)CC4S3)cc2)cc1 (stereo not given) do in these assays?
UBC13 inh: 9; NALP1 inh: -6; dFosB activator: 15; NR3A LBD binder: 13*; CR mimetic SO: 122

How did Cc1ccc(NC(=O)COC(=O)Cc2ccsc2)cc1S(=O)(=O)N1CCOCC1 do in these assays?
UBC13 inh: 11; NALP1 inh: 22; dFosB activator: -8; NR3A LBD binder: -1; CR mimetic SO: 94

Results for CCCCOc1cccc(C(=O)NC(=S)Nc2cccc(C(F)(F)F)c2)c1 ?
UBC13 inh: 8; NALP1 inh: 21; dFosB activator: -3; NR3A LBD binder: 12*; CR mimetic SO: 103

What do the screens show for `Cc1ccc(-n2c(C)cc(C(=O)CN3CCOCC3)c2C)cc1`?
UBC13 inh: 0; NALP1 inh: 8; dFosB activator: -8; NR3A LBD binder: -3; CR mimetic SO: 91

Results for CSc1nn(-c2ccc(C(=O)OC(C(=O)NC(N)=O)C(C)C)cc2)c(=S)s1 (stereo not given) ?
UBC13 inh: -14; NALP1 inh: 38*; dFosB activator: 15; NR3A LBD binder: 2; CR mimetic SO: 96

How did Cc1cc(C)cc(OCC(=O)OCC(=O)NCc2cccs2)c1 do in these assays?
UBC13 inh: -8; NALP1 inh: 16; dFosB activator: 0; NR3A LBD binder: 16*; CR mimetic SO: 107

How did O=C(Nc1cccc(C(F)(F)F)c1)C1(c2ccccc2)CC1 do in these assays?
UBC13 inh: -1; NALP1 inh: 18; dFosB activator: -2; NR3A LBD binder: 12*; CR mimetic SO: 99

What do the screens show for `O=c1c(O[C@H]2O[C@@H](CO)[C@H](O)[C@@H](O)[C@@H]2O)c(-c2ccc(O)cc2)oc2cc(O)cc(O)c12`?
UBC13 inh: -13; dFosB activator: -5; NR3A LBD binder: 4; CR mimetic SO: 89

How did O=C(Nc1cccc(Cl)c1)Nc1ccc(Cl)cn1 do in these assays?
UBC13 inh: 0; NALP1 inh: 6; dFosB activator: 0; NR3A LBD binder: -7; CR mimetic SO: 92

How did O=C(Cc1ccccc1)N[C@@H]1c2ccccc2CC[C@@H]1OCc1ccccc1 do in these assays?
dFosB activator: -1; NR3A LBD binder: 0; CR mimetic SO: 96

What do the screens show for `COc1ccc(CC(=O)Nc2cccc(C(=O)Nc3cccc(C)c3)c2)cc1`?
UBC13 inh: -2; NALP1 inh: 3; CR mimetic SO: 90

How did Cc1nc(SCC(=O)NCC2CCCO2)c2c3c(sc2n1)CCC3 (stereo not given) do in these assays?
UBC13 inh: 10; NALP1 inh: -1; dFosB activator: -8; NR3A LBD binder: 20*; CR mimetic SO: 100

Results for COc1ccccc1/C=C1\SC(=S)N(CCC(=O)NNC(=O)c2ccccc2O)C1=O ?
UBC13 inh: -16; NALP1 inh: 2; dFosB activator: 16; NR3A LBD binder: 11*; CR mimetic SO: 88

What do the screens show for `O=C(NCc1cccnc1)c1cc(-c2ccccc2)on1`?
UBC13 inh: 5; NALP1 inh: 1; dFosB activator: -2; NR3A LBD binder: 11*; CR mimetic SO: 113

What do the screens show for `O=C(/C=C/c1cccs1)NC(=S)Nc1ccc(S(=O)(=O)Nc2ccccc2C(F)(F)F)cc1`?
UBC13 inh: -17; NALP1 inh: 8; dFosB activator: -11; NR3A LBD binder: 27*; CR mimetic SO: 107

What do the screens show for `COc1ccc(OCCNC(=O)c2ccc(C)cc2)cc1`?
UBC13 inh: 1; NALP1 inh: 15; dFosB activator: 0; NR3A LBD binder: 1; CR mimetic SO: 88

How did CC(C)(C)NC(=O)CCC1COc2ccccc2O1 (stereo not given) do in these assays?
UBC13 inh: 5; NALP1 inh: 6; dFosB activator: -3; NR3A LBD binder: 1; CR mimetic SO: 81

What do the screens show for `O=C1N=c2ccccc2=C1c1sc(=S)n(Cc2ccccc2Cl)c1O`?
UBC13 inh: -27; NALP1 inh: 19; dFosB activator: -16; NR3A LBD binder: 19*; CR mimetic SO: 106

Results for CCNC(=S)N1CCC(C(N)=O)CC1 ?
UBC13 inh: 0; dFosB activator: -2; NR3A LBD binder: -2; CR mimetic SO: 96

Results for CSCC[C@H](NC(=O)[C@@H]1Cc2ccccc2CN1)C(=O)Nc1ccc2c(c1)OCO2 ?
UBC13 inh: -12; NALP1 inh: 8; dFosB activator: -5; NR3A LBD binder: -3; CR mimetic SO: 98

How did CCN(CC)CCOc1cccc(C(C)C)c1 do in these assays?
UBC13 inh: 10; NALP1 inh: 4; dFosB activator: 7; NR3A LBD binder: 0; CR mimetic SO: 100

Bioassay records as filed in PubChem.
